# PubChem BioAssay AID2410 (Southern Research Specialized Biocontainment Screening …, 2010)
# The whole screen tested about 2,500 compounds, of which about 2,100 (84%) were called active. The set was probably picked from earlier hits. Only a sample is shown. Results with a measured potency or affinity are listed apart. Values without a mark were called inactive.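 The calls were made as follows: active = toxic compounds, whose cell viability fell below 70% of untreated control cells; inactive = the rest.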
# Experiment: HEp-2 cell cytotoxicity, dose response, cytotoxicity control for RSV inhibitor project, HTS (AID 2410);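 also: cells exposed to compound for six days before readout; 100% = median signal of untreated cell control wells on each plate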
# Settings: HEp-2 viability, luminescence, cytotoxicity counter-screen; series mostly up to 50 µM; viability: at the top concentration
row,SMILES,viability
1,CCOc1cc(/C=N/O)cc(Br)c1OCc1ccc(Cl)cc1,95.8%
2,COc1ccc(OC)c(-n2c(SCC(=O)NCc3ccco3)nnc2-c2c[nH]c3ccccc23)c1,70.7%
3,O=c1[nH]c(/C=C2\C=Nc3ccccc32)c(O)n1Cc1ccccc1F,90.2%
4,COc1ccc(-c2nc[nH]c2[N+](=O)[O-])cc1,94.2%
5,C=CCN1C(=O)N(/C=C/C)c2cccc3cccc1c23,96.3%
6,CCOC(=O)C1=C(C)N=c2s/c(=C/c3ccc(OCC(=O)O)c(OC)c3)c(=O)n2C1c1ccc(Cl)cc1 (stereo unspecified),76.8%
7,CCCC(c1nnnn1CC(=O)OCC)N(Cc1cc2c(C)cc(C)cc2[nH]c1=O)C1CCCC1 (stereo unspecified),119%
8,COc1ccc(NC2c3ncccc3C(=O)N2Cc2cccs2)cc1 (stereo unspecified),83.8%
9,CC(=O)Nc1ccc2c(CSc3nnc(N)s3)cc(=O)oc2c1,120%
10,C=CCSc1nnc2nc3c(nn12)c1cc(C)ccc1n3CC=C,76.7%
11,c1csc(-c2nn3c(Cn4cnc5ccccc54)nnc3s2)c1,85.1%
12,O=C1c2ccccc2C(=O)N1CCCCN(C(=O)c1ccco1)c1ccc(Cl)cc1,72.2%
13,NC(=O)N\N=C/C=C/C=C/c1ccc(F)cc1,72.2%
14,CNC(=S)N/N=C(\C)c1cccc(C(F)(F)F)c1,94.9%
15,Nc1ccc(C(=O)N/N=C2\CCCc3c2[nH]c2ccccc32)cc1,101%
16,CCC(=O)N(CC(=O)Nc1sc(C)c(C)c1C(N)=O)C1CCCC1,88.8%
17,COc1ccccc1CN1C[C@@H]2C[C@@H](c3ccc(C)c(C)c3)N3CCC[C@@]23C1=O,70.3%
18,Cc1ccc(C(=O)N/C(=C\c2ccc(C(C)C)cc2)C(=O)NCCCN2CCOCC2)cc1,81.3%
19,Cc1ccc(-c2nc3cc(N)ccc3o2)c(C)c1,95.1%
20,Cc1cc2nc(-c3ccc(NC(=O)C(C)C)cc3)oc2cc1C,81.2%
21,CCCC(=O)Nc1ccc(-c2nc3cc(C)c(C)cc3o2)cc1,75.3%
22,O=C(c1ccc(F)cc1Cl)N(c1ccccn1)C1CCCCC1,71.9%

row,SMILES,viability
1,c1csc(-c2nn3c(Cn4nnc5ccccc54)nnc3s2)c1,102%
2,Cn1c(NCc2cc(Br)ccc2O)nc2ccccc21,91.3%
3,COc1cc(C)c2occ(/C(C)=N\O)c2c1,98.9%
4,COc1cc(/C=C(\C#N)c2nc3ccccc3s2)ccc1OCC(=O)Nc1ccccc1,101%
5,O=C(Oc1ccc(-c2cnc3ccccc3n2)cc1)c1ccco1,95.7%
6,OCCC1CN(Cc2cccn2-c2nccs2)CCN1CCc1ccccc1 (stereo unspecified),76.8%
7,CS(=O)(=O)c1ccc(Cl)c(NC(=O)c2ccc3ccccc3c2)c1,110%
8,O=C(Nc1ccccn1)C1COc2ccccc2O1 (stereo unspecified),86%
9,CCOC(=O)c1c(NC(=O)C2COc3ccccc3O2)sc2c1CC(C)(C)NC2(C)C (stereo unspecified),84.5%
10,O=C(CCn1c(=O)c2ccccc2n(Cc2cc(=O)n3ccccc3n2)c1=O)NCc1ccco1,96.9%
11,NC(=O)COc1ccc2c3c(c(=O)oc2c1)CCCCC3,79.8%
12,CCOC(=O)c1c(C)oc2c1cc(O)c1ccccc12,74.8%
13,Cn1c2ccccc2c2cc([N+](=O)[O-])ccc21,85.2%
14,CC(=O)Cc1nsc(NC(=O)c2oc(-c3ccccc3Cl)cc2C)n1,73.8%
15,Cc1ccc(NC(=O)c2ccc(NS(=O)(=O)c3cccc4cccnc34)cc2)cc1,72.4%
16,Cn1c(=O)c2c3c(sc2n2cnnc12)CCC3,93.9%
17,Cc1ccc(S(=O)(=O)N2CCC(C(=O)OCC(=O)N3CCCC3=O)CC2)cc1C,106%
18,O=C(N=Nc1c(O)[nH]c2ccc([N+](=O)[O-])cc12)c1ccccc1[N+](=O)[O-],74.4%
19,O=C(CNC(=O)c1ccco1)N=Nc1c(O)[nH]c2ccc([N+](=O)[O-])cc12,74.5%
20,COc1ccc(Cl)cc1NC(=O)C1(c2cccs2)CCOCC1,87.3%
21,COc1ccccc1CNC(=O)C1CCCN1S(=O)(=O)c1cccc2cccnc12 (stereo unspecified),85.4%
22,Cc1ccc(NC(=O)CN(C)S(=O)(=O)c2cccc3cccnc23)c(C)c1,87.6%

row,SMILES,viability
1,Cc1ccc(-c2csc3nc(C)n(N)c(=O)c23)o1,80%
2,C=C(C)C(=O)Nc1cccc(C2=NOC3(C2)C[C@@H](C(N)=O)N(C(=O)c2ccc(OC)cc2)C3)c1 (stereo partly specified),75.9%
3,CCOC(=O)c1ccc2[nH]c3c(c2c1)CN(C)CC3,105%
4,C/C(N)=C(/C#N)C(=O)COC(=O)c1cc2c(s1)CCCC2,113%
5,CNS(=O)(=O)c1ccc(OC)c(-c2nnc3c4ccccc4c(C)nn23)c1,107%
6,COc1ccc(C(C(=O)NC2CCCC2)N(C(=O)c2snc(C(N)=O)c2N)c2cc(C)ccc2OC)cc1OC (stereo unspecified),88.9%
7,C=C(C)Cn1c(N2CC(C)CC(C)C2)nc2c1c(=O)[nH]c(=O)n2C (stereo unspecified),99.3%
8,Brc1cccc(-c2nc(-c3ccncc3)no2)c1,82.8%
9,CC(C)(C)c1cc(NC(=O)c2cc(F)c(F)c(F)c2F)no1,76.3%
10,Cc1ccc(N2C=Nc3ccc(C)c4nc(C)cc2c34)cc1,73.6%
11,CC1(C)CC(=O)C2=C(C1)OC(N)=C(C#N)C2C#Cc1ccccc1 (stereo unspecified),102%
12,O=C(O)c1cc(-c2ccc(/C=C3\NC(=O)N(c4ccc(Cl)cc4)C3=O)o2)ccc1Cl,87%
13,CC(=O)Oc1cc(OC(C)=O)c2c(C)cc(=O)oc2c1,82.4%
14,COc1cc(/C=N/O)cc(Br)c1OCc1cccc(Cl)c1,96.1%
15,Cc1ccc(-n2c(=O)c3sccc3n(Cc3cc(=O)n4ccccc4n3)c2=O)cc1,94.5%
16,COc1ccc(-n2c(SCC(=O)/C(C#N)=C(\C)N)nc3ccccc3c2=O)cc1OC,99%
17,Nc1ccc(Sc2cc(Cl)nc(N)n2)cc1,104%
18,CCC(=O)Nc1ccc(C(=O)OCC(=O)c2ccc(C)c([N+](=O)[O-])c2)cc1,76.5%
19,Cc1ccc(OCC(=O)Nc2c[nH]c(=O)[nH]c2=O)cc1C,87.6%
20,COc1ccc(C(=O)N2CC(c3ccc(Cl)cc3)CC2=O)cc1 (stereo unspecified),80.7%
21,CCn1c2ccccc2c2cc(NC(=O)C(=O)NCC3CCCO3)ccc21 (stereo unspecified),77.6%
22,CSc1nc(C)c(C(=O)Nc2ccccc2)c(-c2ccco2)c1C#N,88.8%

row,SMILES,viability
1,Cn1c(=NC(=O)c2ccco2)sc2ccccc21,101%
2,Cc1ccc(C(=O)OCC(=O)c2c[nH]c3ccccc23)cc1NC(=O)c1ccco1,84%
3,CC[C@@]12C(=O)N(c3ccc(OC)cc3)C(=O)N1[C@H](c1ccc(Cl)cc1)[C@@H]1C(=O)N(C3CCCCC3)C(=O)[C@@H]12,83.2%
4,CCOC(=O)c1sc2nc(C)[nH]c(=O)c2c1C,74.5%
5,CCOC(=O)c1sc2nc(COC(=O)c3c(F)cccc3F)[nH]c(=O)c2c1C,81.5%
6,Cc1nn(Cc2ccc(F)cc2)c(C)c1NC(=O)c1cnn2c1NC(c1ccccc1)CC2C(F)(F)F (stereo unspecified),89.7%
7,CCN(c1cc(C)cc(C)c1)S(=O)(=O)c1nnc(NC(=O)C(C)C)s1,71.8%
8,Cc1ccc(S(=O)(=O)N2CCN(C)CC2)cc1-c1nnc2c3ccccc3c(C)nn12,90.2%
9,O=C(c1ccc(Br)o1)N1CCN(c2ccc3nnc(-c4ccccc4)n3n2)CC1,79.8%
10,COc1ccc(C(=O)O/N=C2\C(=O)N(C)c3ccccc32)cc1,95.8%
11,N#Cc1cc(Cl)c(N2CCOCC2)cc1C#N,79.7%
12,O=C(O)CSc1cn(Cc2ccccc2)c2ccccc12,94%
13,O=C(Nc1cc(Cl)cc(Cl)c1)c1ccc(Cn2c(=O)[nH]c3ccsc3c2=O)cc1,102%
14,CC1CCN(C(=O)Cn2c(=O)n(-c3ccc(F)cc3)c(=O)c3sccc32)CC1,115%
15,COc1ccc(S(=O)(=O)NC(C)(C)C)cc1-c1nnc2c3ccccc3c(C)nn12,119%
16,O=C1c2cccnc2C(Nc2ccc(Cl)cc2)N1Cc1cccs1 (stereo unspecified),103%
17,Cn1ncc(Cl)c1C(=O)Nc1ccc(Cl)cn1,80%
18,O=C(Nc1ccc2c(c1)CCC2)c1ccc(F)cc1,89.2%
19,COc1ccccc1C(=O)NCCNc1nc2cc(C)cc(C)c2cc1C#N,83.7%
20,CN(C)c1ccc(C2CC(c3cccc(NS(C)(=O)=O)c3)=NN2C(=O)c2ccccc2)cc1 (stereo unspecified),75.5%
21,CCc1cccc2c(C(=O)COC(=O)c3ccccc3)c[nH]c12,95.7%
22,CCc1nn(CCCC(=O)NCc2ccccc2Br)c(=O)c2cc3occc3n12,94.9%

row,SMILES,viability
1,Cc1ccc(CNc2ccc([N+](=O)[O-])cc2C(N)=O)cc1,71.8%
2,CC(C)Cc1nc2n[nH]c(N)c2c2c1CCC2,81.1%
3,COc1ccc(CN2C(=O)c3cccnc3C2Nc2cc(Cl)c(OC)cc2OC)cc1 (stereo unspecified),97.6%
4,CC(Oc1ccccc1F)C(=O)Nc1ccc2ccccc2c1 (stereo unspecified),88.9%
5,COc1cc(OC)cc(C(=O)NCCNc2nc3cc(C)cc(C)c3cc2C#N)c1,81.1%
6,Cc1cc(C)c2c(c1)c(C)cc1nnc(SCC(=O)NCc3ccco3)n12,92.6%
7,O=C1c2cccnc2C(Nc2ccccc2)N1Cc1ccco1 (stereo unspecified),130%
8,CS(=O)(=O)N1CCC(Oc2ccccc2C(=O)N2CCN(CC3CC3)CC2)CC1,83%
9,COc1ccc(NC2c3ccccc3C(=O)N2Cc2ccccc2Cl)cc1OC (stereo unspecified),72.8%
10,COc1cc(NC2c3ccccc3C(=O)N2Cc2ccc3c(c2)OCO3)cc(OC)c1OC (stereo unspecified),101%
11,CCN(CC)S(=O)(=O)c1cc(C(=O)c2nccn2C)ccc1Cl,73%
12,Cc1ccc(C2C3CSCC=C3C(C#N)=C(N)C2(C#N)C#N)cc1 (stereo unspecified),73%
13,O=C(CSc1ccc2ccccc2c1)NC1CCCc2ccccc21 (stereo unspecified),104%
14,CCC1CCc2c(sc(NC(C)=O)c2C#N)C1 (stereo unspecified),72.8%
15,COCCNC(=S)N1CCc2cc(OC)c(OC)cc2C1COc1cc(C)cc(C)c1 (stereo unspecified),89.2%
16,Cc1c(-c2ccccc2)c(=O)oc2ccc(O)cc12,102%
17,O=C(CCCn1c(=O)c2sccc2n(Cc2cc(=O)n3ccccc3n2)c1=O)NCc1ccco1,105%
18,O=C(CCn1c(=O)c2sccc2n(Cc2cc(=O)n3ccccc3n2)c1=O)NCc1ccco1,90.2%
